The source made the active and inactive calls. Rule for the calls: active = hit-call score of the fitted dose curve at least 0.9, where 1 is the maximum; inactive = score below 0.9.

The values that follow come from PubChem BioAssay (EPA / NIEHS).

A short description of test [1]: ATG_CRE_CIS: Attagene CIS-FACTORIAL HepG2 Assay for human cAMP Responsive Element (CRE) binding protein 3 (AID 2282926). The settings on record: HepG2 CRE cis-reporter, Attagene multiplexed mRNA; actives raise or lower the signal. The method in brief:
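Endogenous transcription factor activity read via CRE-regulated reporter transcripts in transfected HepG2 cells. After 24 h exposure, RNA was reverse-transcribed, amplified, fluorescently labelled and sized by capillary electrophoresis; gain or loss fitted against DMSO.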

Test [2] has as its target CCAAT/enhancer-binding protein beta (Homo sapiens) (UniProt P17676). Nature of the test: ATG_C_EBP_CIS: Attagene CIS-FACTORIAL HepG2 Assay for human CCAAT/Enhancer Binding Protein (C/EBP) beta (AID 2282927). The settings on record: HepG2 Attagene cis-factorial transcription factor reporter; actives raise or lower the signal. The method in brief:
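Transiently transfected HepG2 (MRTU library, endogenous TF-driven promoters); 24 h dosing; total RNA → oligo(dT) RT → PCR → 6-FAM primer extension → HpaI digest → CE; fit bidirectionally vs DMSO.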

A short description of test [3]: ATG_CMV_CIS: Attagene CIS-FACTORIAL HepG2 Assay for human CMV (Internal Marker) (AID 2282928).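 Note: endpoint acts as a background internal control marker rather than a target.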 The settings on record: HepG2 CMV promoter reporter, transcription factor profiling; actives raise or lower the signal. The method in brief:
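Bidirectional fits against DMSO are applied to reporter mRNA, read by RT-PCR with capillary electrophoresis, from HepG2 cells exposed 24 h. The endpoint serves as an internal CMV background marker within the cis-factorial reporter panel.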

The nature of test [4]: ATG_DR4_LXR_CIS: Attagene CIS-FACTORIAL HepG2 Assay for human Liver X Receptor (LXR), DR4 submotif (AID 2282929). The settings on record: HepG2 Attagene DR4 cis-reporter, mRNA transcription; AC50: actives raise or lower the signal unless noted; outcome: actives raise or lower the signal unless noted. The method in brief: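 Measures endogenous transcription factor activity via a DR4-driven reporter transcript in human HepG2 cells. Compounds incubated 24 h; mRNA quantified by RT-PCR and capillary electrophoresis, analysed as gain or loss of signal versus DMSO.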

The target of test [5] is Aryl hydrocarbon receptor (Homo sapiens) (UniProt P35869). Nature of the test: ATG_Ahr_CIS: Attagene CIS-FACTORIAL HepG2 Assay for human Aryl Hydrocarbon Receptor (Ahr) (AID 2282930). The settings on record: HepG2 AhR cis-factorial reporter transcription; actives raise or lower the signal. In short, it runs like this: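 Read-out: reporter mRNA quantified by RT-PCR with fluorescent primer extension and capillary electrophoresis. Human HepG2 liver cells carried transfected cis-promoter reporter units and were exposed to chemical for 24 h; gain or loss fitted relative to DMSO.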

Test [6] can be described thus: ATG_AP_1_CIS: Attagene CIS-FACTORIAL HepG2 Assay for human Activator Protein 1 (AP-1) (AID 2282931). The settings on record: HepG2 Attagene cis-factorial AP-1 reporter mRNA; actives raise or lower the signal. In short, it runs like this:
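Bidirectional concentration-response fitting against DMSO controls. Underlying signal: reporter mRNA from cis-promoter constructs in transiently transfected HepG2, measured after 24 h by RT-PCR and capillary electrophoresis.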

A short description of test [7]: ATG_AP_2_CIS: Attagene CIS-FACTORIAL HepG2 Assay for human Activator Protein 2 (AP-2) (AID 2282932). The settings on record: HepG2 AP-2 cis-reporter, Attagene transcription factor profiling; AC50: actives raise or lower the signal unless noted; outcome: actives raise or lower the signal unless noted. In short, it runs like this: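 Liver-derived HepG2 line, cis-reporter system measuring endogenous factors; 24 h dosing; reporter mRNA detected by fluorescent RT-PCR and capillary electrophoresis.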

Test [8] in a line: ATG_BRE_CIS: Attagene CIS-FACTORIAL HepG2 Assay for human Bone Morphogenetic Protein (BMP) Response Element (BRE) (AID 2282933). The settings on record: HepG2 BMP response element reporter, Attagene transcription factor profiling; actives raise or lower the signal. In short, it runs like this: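 HepG2 cells transiently transfected with CIS reporter units (endogenous TF activity, BMP response element), dosed 24 h. Reporter mRNA quantified by RT-PCR, fluorescent labelling and capillary electrophoresis; bidirectional fit vs DMSO baseline.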

The target in test [9] is Retinoic acid receptor alpha (Homo sapiens) (UniProt P10276). Nature of the test: ATG_DR5_RAR_CIS: Attagene CIS-FACTORIAL HepG2 Assay for human Retinoic Acid Receptor Alpha (RARE), DR5 submotif (AID 2282934). The settings on record: HepG2 Attagene cis-factorial RARE DR5 reporter, mRNA; actives raise or lower the signal. In short, it runs like this:
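Read-out: DR5-driven reporter transcript measured by RT-PCR, 6-FAM primer extension, HpaI digest and capillary electrophoresis. Human HepG2 liver cells carry transiently transfected cis-element reporter constructs; dosing lasts 24 h. Gain or loss of signal fitted against DMSO baseline.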

The target in test [10] is Transcription factor E2F1 (Homo sapiens) (UniProt Q01094). Nature of the test: ATG_E2F_CIS: Attagene CIS-FACTORIAL HepG2 Assay for human E2F Transcription Factor 1 (AID 2282935). The settings on record: HepG2 Attagene cis-reporter, E2F reporter RNA transcripts; actives raise or lower the signal. The method in brief:
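Liver-derived HepG2 cells expressing transfected promoter-driven reporter units received test chemical for 24 hours. Signal gains or losses were fitted bidirectionally against DMSO.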

Chain of Aryl hydrocarbon receptor (Homo sapiens) (P35869 whole entry, looked up): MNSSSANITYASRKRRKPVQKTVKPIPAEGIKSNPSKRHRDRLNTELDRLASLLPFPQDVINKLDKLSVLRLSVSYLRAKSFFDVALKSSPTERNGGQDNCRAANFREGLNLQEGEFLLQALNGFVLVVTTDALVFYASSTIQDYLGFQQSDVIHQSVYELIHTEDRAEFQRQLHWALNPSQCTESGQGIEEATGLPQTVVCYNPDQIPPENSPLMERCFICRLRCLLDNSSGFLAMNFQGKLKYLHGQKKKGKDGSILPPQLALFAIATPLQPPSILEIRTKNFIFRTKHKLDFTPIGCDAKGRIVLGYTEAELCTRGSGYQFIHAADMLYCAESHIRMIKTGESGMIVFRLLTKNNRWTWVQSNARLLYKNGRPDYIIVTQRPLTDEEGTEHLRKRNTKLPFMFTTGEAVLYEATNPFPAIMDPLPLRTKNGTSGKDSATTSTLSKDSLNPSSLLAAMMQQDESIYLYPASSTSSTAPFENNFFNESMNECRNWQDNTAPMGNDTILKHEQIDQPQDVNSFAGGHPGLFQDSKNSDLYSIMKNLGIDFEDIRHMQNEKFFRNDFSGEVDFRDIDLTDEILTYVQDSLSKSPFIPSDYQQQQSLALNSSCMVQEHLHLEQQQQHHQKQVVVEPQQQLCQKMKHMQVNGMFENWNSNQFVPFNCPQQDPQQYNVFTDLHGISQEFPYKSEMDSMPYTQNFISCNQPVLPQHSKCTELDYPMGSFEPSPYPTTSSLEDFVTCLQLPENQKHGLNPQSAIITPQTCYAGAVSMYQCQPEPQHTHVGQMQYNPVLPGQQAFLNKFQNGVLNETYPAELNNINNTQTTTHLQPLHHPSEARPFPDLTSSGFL
Chain of CCAAT/enhancer-binding protein beta (Homo sapiens) (P17676 whole entry, looked up): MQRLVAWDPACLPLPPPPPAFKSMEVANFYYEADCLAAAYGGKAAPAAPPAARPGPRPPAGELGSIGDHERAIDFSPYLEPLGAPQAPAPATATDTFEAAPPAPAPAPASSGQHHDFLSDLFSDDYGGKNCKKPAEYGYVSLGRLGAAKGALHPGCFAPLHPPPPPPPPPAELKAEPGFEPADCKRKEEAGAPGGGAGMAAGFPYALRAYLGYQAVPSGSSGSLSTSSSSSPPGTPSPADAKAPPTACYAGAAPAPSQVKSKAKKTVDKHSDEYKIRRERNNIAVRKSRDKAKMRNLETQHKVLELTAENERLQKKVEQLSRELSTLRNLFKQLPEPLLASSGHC
Chain of Retinoic acid receptor alpha (Homo sapiens) (P10276 whole entry, looked up): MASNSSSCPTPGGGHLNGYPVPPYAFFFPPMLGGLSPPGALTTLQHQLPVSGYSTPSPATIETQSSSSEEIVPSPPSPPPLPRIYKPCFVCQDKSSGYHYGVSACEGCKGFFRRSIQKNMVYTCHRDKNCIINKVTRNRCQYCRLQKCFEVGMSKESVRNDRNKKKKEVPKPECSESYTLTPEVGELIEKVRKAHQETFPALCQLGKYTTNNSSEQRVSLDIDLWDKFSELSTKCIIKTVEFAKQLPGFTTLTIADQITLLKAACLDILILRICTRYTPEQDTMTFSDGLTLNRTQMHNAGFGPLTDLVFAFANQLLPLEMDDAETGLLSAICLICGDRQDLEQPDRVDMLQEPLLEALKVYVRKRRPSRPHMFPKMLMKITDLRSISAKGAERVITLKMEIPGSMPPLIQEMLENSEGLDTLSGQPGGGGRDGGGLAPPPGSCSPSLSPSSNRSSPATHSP
Chain of Transcription factor E2F1 (Homo sapiens) (Q01094 whole entry, looked up): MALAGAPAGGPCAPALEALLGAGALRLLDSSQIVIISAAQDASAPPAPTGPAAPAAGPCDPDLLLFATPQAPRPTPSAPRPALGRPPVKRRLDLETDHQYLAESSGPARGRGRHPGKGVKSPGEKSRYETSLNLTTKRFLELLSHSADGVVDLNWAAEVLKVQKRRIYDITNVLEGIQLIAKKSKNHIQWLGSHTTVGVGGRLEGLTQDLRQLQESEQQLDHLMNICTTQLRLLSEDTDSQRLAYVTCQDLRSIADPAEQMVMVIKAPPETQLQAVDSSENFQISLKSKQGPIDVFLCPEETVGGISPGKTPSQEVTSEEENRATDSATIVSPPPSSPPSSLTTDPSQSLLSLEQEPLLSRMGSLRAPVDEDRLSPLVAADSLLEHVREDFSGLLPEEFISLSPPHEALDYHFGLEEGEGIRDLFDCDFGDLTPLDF

For the molecule `C/C=C/C(=O)C1=C(C)CCCC1(C)C`, the AC50 is 34.4 µM (active) in test [1]; 174 µM (active) in [3]; 24.6 µM (active) in test [4]; 72.2 µM (active) in test [5]; 27.6 µM (active) in test [6]; 27.3 µM (active) in test [8]. The outcome in test [2], in [7], in [9] and in [10] was inactive.

In the case of `Oc1c(Cl)ccc(Cl)c1Cl`, the call in test [1], in [2], in test [3], in test [4], in test [6] and in test [7] was inactive. Moreover, the molecule was classed as inactive in test [8], in test [9] and in [10]. For the same molecule, the AC50 in [5] was 68.3 µM (active).

With `CCOC=C(C(=O)OCC)C(=O)OCC`, the molecule was called inactive in [1], in [2], in test [3], in test [4], in test [5] and in [6]. In addition, the call in test [7], in [8], in test [9] and in test [10] was inactive.

In the case of `NCCN`, the call in [1], in test [2], in [3], in [4], in test [5] and in [6] was inactive. Also, the result in [7], in [8], in [9] and in [10] was inactive.

For `CCC(C)c1nccnc1OC` (stereo not given), the result in test [1], in [2], in [3], in [4], in test [5] and in test [6] was inactive. Moreover, the result in test [7], in [8], in test [9] and in test [10] was inactive.

Consider `CCCCCCCCC(C)=O`, for which the molecule was called inactive in test [1], in test [2], in test [3], in test [4], in test [5] and in [6]. The result in [7], in test [8], in test [9] and in test [10] was inactive.

Take `O=S(=O)(O)c1ccccc1`: the call in test [1], in test [2], in test [3], in test [4], in test [5] and in test [6] was inactive. In addition, the molecule was classed as inactive in [7], in [8], in [9] and in test [10].

In the case of `O=C(OC(=O)C(F)(F)C(F)(F)F)C(F)(F)C(F)(F)F`, the call in [1], in test [2], in [3], in test [4], in test [5] and in [6] was inactive. The molecule was called inactive in test [7], in [8], in test [9] and in test [10].

For `CCOC(OCC)C(=O)c1ccccc1`, the result in [1], in test [2], in test [3], in [4], in test [5] and in test [6] was inactive. Besides, the molecule was classed as inactive in test [7], in [8], in test [9] and in test [10].

Consider `C[C@]12CC[C@@H]3c4ccc(O)cc4CC[C@H]3[C@@H]1CC[C@@H]2OC(=O)CCC1CCCC1`, for which the call in [1], in test [6], in test [7], in [9] and in test [10] was inactive. In addition, the AC50 in test [2] was 137 µM (active); in test [3], 25.3 µM (active); in test [4], 14.8 µM (active); in test [5], 126 µM (active); in test [8], 58.2 µM (active).

With `CCc1cccc(CC)c1NC(=O)C(=O)O`, the outcome in test [1], in test [2], in [3], in test [4], in test [5] and in [6] was inactive. Also, the call in test [7], in test [8], in test [9] and in [10] was inactive.

Consider `CC(=O)CC(C)C`, for which the outcome in test [1], in test [2], in [3], in [4], in test [5] and in test [6] was inactive. In addition, the result in [7], in [8], in test [9] and in [10] was inactive.

For the molecule `O=C1c2ccc(O)c(O)c2C(=O)c2c(O)ccc(O)c21`, the outcome in test [1], in test [2], in test [4], in test [7], in [8] and in [9] was inactive. Also, in [10], the molecule was called inactive. For the same molecule, the AC50 is 4.28 µM (active) in test [3], 0.0722 µM (active) in test [5] and 50 µM (active) in test [6].

As for `C=CC(F)(F)C(F)(F)C(F)(F)C(F)(F)F`, the result in test [1], in [2], in test [3], in [4], in [5] and in test [6] was inactive. Further, the result in [7], in test [8], in [9] and in test [10] was inactive.

For `O=C1Cc2ccccc2N1c1c(Cl)cccc1Cl`, the molecule was classed as inactive in [1], in test [2], in test [3], in test [5], in test [6] and in test [7]. Besides, the call in test [9] and in [10] was inactive. In addition, the AC50 in test [4] is 66.4 µM (active); in test [8], 100 µM (active).

Regarding `CCO[Si](CCC1CCC2OC2C1)(OCC)OCC` (stereo not given), the result in [1], in test [2], in [3], in test [4], in test [5] and in [6] was inactive. In addition, the outcome in test [7], in test [8], in test [9] and in [10] was inactive.

In the case of `Clc1ccc2c(Cl)ccnc2c1`, the molecule was called inactive in test [1], in test [2], in test [4], in [6], in [7] and in test [9]. Also, in test [10], the molecule was called inactive. Also, the values for the AC50 in test [3], in test [5] and in test [8] were 57.3 µM (active), 19.8 µM (active) and 65.6 µM (active), respectively.

In the case of `COc1cc(OC)nc(NC(=O)NS(=O)(=O)Nc2ccccc2C(=O)N(C)C)n1`, the outcome in [1], in test [2], in [3], in test [4], in test [5] and in test [6] was inactive. The call in test [7], in test [8], in [9] and in [10] was inactive.

`COC(=O)C(F)(F)C(F)(F)C(F)(F)F`: the molecule was classed as inactive in test [1], in [2], in test [3], in [4], in test [5] and in [6]. The result in [7], in test [8], in [9] and in [10] was inactive.

Regarding `COC(O)c1ccccc1` (stereo not given), the result in test [1], in [2], in [3], in [4], in [5] and in [6] was inactive. In addition, the molecule was called inactive in test [7], in [8], in [9] and in test [10].

As for `CC(C)[C@@H]1CC[C@@H](C)C[C@H]1O`, the molecule was classed as inactive in [1], in test [2], in test [3], in test [4], in test [5] and in test [6]. For the same molecule, the molecule was called inactive in [7], in test [8], in test [9] and in test [10].

Regarding `CCCCCCOC(=O)c1ccc(O)cc1`, the AC50 is 44.2 µM (active) in [1]; 51 µM (active) in test [3]; 41.8 µM (active) in test [4]; 50.4 µM (active) in test [6]; 54.9 µM (active) in test [7]. Further, the result in test [2], in test [5], in test [8], in [9] and in test [10] was inactive.

On to `Brc1ccc(Oc2ccc(Br)cc2Br)cc1`, for which the call in [1], in test [2], in [3], in test [4], in test [5] and in [6] was inactive. The result in test [7], in test [8], in test [9] and in [10] was inactive.
